24 targets from the supplement of paper PMC3616981 can be followed below.

± gives the standard deviation of the averaged measurements.

Compound in the assay: CC(C)c1cccc(C(C)C)c1N1C(=O)c2ccc(O)cc2C1=O
Briefly: BioMAP readout fold decrease vs vehicle (vehicle/treated); higher = stronger decrease of the readout vs vehicle (values <1 mean increase). As to the method: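 BioSeek BioMAP human primary cell (co-)culture systems (3C, 4H, LPS, SAg, BE3C, CASM3C, hDFCGF, KF3CT) treated with 5HPP-33 at 1.48, 4.44, 13.3 and 40 µM. Read-outs are protein levels by ELISA, proliferation and SRB total protein. Duplicate rows per assay are averaged as replicates. Tested in ToxCast Phase II for this study; exposure time not stated.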
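Also: Co-cultures of keratinocytes, bronchial epithelial and smooth muscle cells, fibroblasts, HUVECs and PBMCs under stimuli like LPS, TNF-α, IFN-γ, IL-1β, TGF-β or EGF, SRB reflecting cytotoxicity.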

For SAg_PBMCCytotoxicity, the “BioMAP readout fold decrease” value by setting is: (1.48 µM) 0.998 ± 0.065; (4.44 µM) 1.01 ± 0.078; (13.3 µM) 0.879 ± 0.028; (40 µM) 0.894 ± 0.028.

Regarding KF3CT_uPA, the “BioMAP readout fold decrease” value is, setting by setting: (1.48 µM) 1.016 ± 0.0099; (4.44 µM) 1.015 ± 0.01; (13.3 µM) 0.969 ± 0.012; (40 µM) 2.15 ± 0.47.

With 3C_MIG, the “BioMAP readout fold decrease” value (1.48 µM) came to 1.004 ± 0.0083, the “BioMAP readout fold decrease” value (4.44 µM) was determined as 1.01 ± 0.0047, the “BioMAP readout fold decrease” value (13.3 µM) worked out at 1 ± 0.012 and the “BioMAP readout fold decrease” value (40 µM) worked out at 1.09 ± 0.016.

In the case of LPS_MCP1, the “BioMAP readout fold decrease” value (1.48 µM) is 1.03 ± 0.028, the “BioMAP readout fold decrease” value (4.44 µM) amounted to 1.01 ± 0.012, the “BioMAP readout fold decrease” value (13.3 µM) came out at 1.02 ± 0.016 and the “BioMAP readout fold decrease” value (40 µM) came out at 2.69 ± 0.19.

KF3CT_IP10: the “BioMAP readout fold decrease” value (1.48 µM) is 0.9935 ± 0.0028, the “BioMAP readout fold decrease” value (4.44 µM) was found to be 1.06 ± 0.035, the “BioMAP readout fold decrease” value (13.3 µM) stood at 1.39 ± 0.016 and the “BioMAP readout fold decrease” value (40 µM) was 7.16 ± 0.78.

On to BE3C_IL1a, for which the “BioMAP readout fold decrease” value came out at 1.06 ± 0.13 (1.48 µM), 1.13 ± 0.015 (4.44 µM), 1.19 ± 0.015 (13.3 µM) and 1.85 ± 0.082 (40 µM).

As for KF3CT_IL1a, the “BioMAP readout fold decrease” value was found to be 0.969 ± 0.029 (1.48 µM), 0.992 ± 0.045 (4.44 µM), 0.987 ± 0.034 (13.3 µM) and 2.08 ± 0.17 (40 µM).

CASM3C_Proliferation: the “BioMAP readout fold decrease” value by setting is: (1.48 µM) 1.11 ± 0.024; (4.44 µM) 1.58 ± 0.054; (13.3 µM) 1.2 ± 0.23; (40 µM) 2.76 ± 0.16.

For the target 3C_ICAM1, the “BioMAP readout fold decrease” value came out at 1.05 ± 0.025 (1.48 µM), 1.05 ± 0.019 (4.44 µM), 1.02 ± 0.013 (13.3 µM) and 1.08 ± 0.087 (40 µM).

Consider CASM3C_MIG, for which the “BioMAP readout fold decrease” value by setting is: (1.48 µM) 0.9799 ± 0.0029; (4.44 µM) 0.9517 ± 0.009; (13.3 µM) 0.96395 ± 0.0005; (40 µM) 1.03 ± 0.015.

For CASM3C_IL8, the “BioMAP readout fold decrease” value reads like this: (1.48 µM) 1.02 ± 0.02; (4.44 µM) 1.074 ± 0.0085; (13.3 µM) 0.938 ± 0.016; (40 µM) 0.872 ± 0.025.

Turning to 4H_Pselectin, the “BioMAP readout fold decrease” value (1.48 µM) turned out to be 0.965 ± 0.074, the “BioMAP readout fold decrease” value (4.44 µM) is 1.09 ± 0.095, the “BioMAP readout fold decrease” value (13.3 µM) was determined as 1.56 ± 0.019 and the “BioMAP readout fold decrease” value (40 µM) stood at 1.75 ± 0.032.

Regarding SAg_MCP1, the “BioMAP readout fold decrease” value stood at 1.08 ± 0.023 (1.48 µM), 0.997 ± 0.021 (4.44 µM), 0.892 ± 0.0095 (13.3 µM) and 4.61 ± 0.68 (40 µM).

On to BE3C_SRB, for which the “BioMAP readout fold decrease” value came to 0.9933 ± 0.0058 (1.48 µM), 0.9934 ± 0.0085 (4.44 µM), 1.0272 ± 0.001 (13.3 µM) and 1.1579 ± 0.0011 (40 µM).

For the target hDFCGF_TIMP1, the “BioMAP readout fold decrease” value (1.48 µM) is 0.847 ± 0.061, the “BioMAP readout fold decrease” value (4.44 µM) came to 0.78536 ± 0.00052, the “BioMAP readout fold decrease” value (13.3 µM) turned out to be 0.608 ± 0.042 and the “BioMAP readout fold decrease” value (40 µM) came to 0.715 ± 0.069.

LPS_MCSF: the “BioMAP readout fold decrease” value runs as follows: (1.48 µM) 1.081 ± 0.0067; (4.44 µM) 1.32 ± 0.11; (13.3 µM) 1.686 ± 0.0043; (40 µM) 2.21 ± 0.14.

With hDFCGF_PAI1, the “BioMAP readout fold decrease” value is, setting by setting: (1.48 µM) 1.12 ± 0.14; (4.44 µM) 1.08 ± 0.056; (13.3 µM) 1.43 ± 0.031; (40 µM) 3.53 ± 0.21.

For the target KF3CT_SRB, the “BioMAP readout fold decrease” value amounted to 1.012 ± 0.0046 (1.48 µM), 1.011 ± 0.0045 (4.44 µM), 1.0454 ± 0.00028 (13.3 µM) and 1.53 ± 0.21 (40 µM).

As to 4H_VEGFRII, the “BioMAP readout fold decrease” value (1.48 µM) was determined as 1.07 ± 0.028, the “BioMAP readout fold decrease” value (4.44 µM) was found to be 1.03 ± 0.021, the “BioMAP readout fold decrease” value (13.3 µM) turned out to be 1.2 ± 0.076 and the “BioMAP readout fold decrease” value (40 µM) came out at 1.45 ± 0.069.

On to 3C_Proliferation, for which the “BioMAP readout fold decrease” value came to 1.29 ± 0.074 (1.48 µM), 3.56 ± 0.043 (4.44 µM), 6.1 ± 0.28 (13.3 µM) and 7.03 ± 0.41 (40 µM).

For the target 3C_TissueFactor, the “BioMAP readout fold decrease” value runs as follows: (1.48 µM) 0.903 ± 0.018; (4.44 µM) 0.906 ± 0.021; (13.3 µM) 0.943 ± 0.014; (40 µM) 1.43 ± 0.2.

As to hDFCGF_IP10, the “BioMAP readout fold decrease” value was found to be 1.1 ± 0.1 (1.48 µM), 1.073 ± 0.0033 (4.44 µM), 1.33 ± 0.037 (13.3 µM) and 5.47 ± 0.25 (40 µM).

As for LPS_IL8, the “BioMAP readout fold decrease” value is, setting by setting: (1.48 µM) 1.07 ± 0.0052; (4.44 µM) 0.942 ± 0.0096; (13.3 µM) 0.805 ± 0.015; (40 µM) 1.02 ± 0.053.

As to 3C_VCAM1, the “BioMAP readout fold decrease” value reads like this: (1.48 µM) 1.05 ± 0.029; (4.44 µM) 1.15 ± 0.027; (13.3 µM) 1.33 ± 0.03; (40 µM) 2.03 ± 0.072.
